Screens: PubChem BioAssay, National Center for Advancing Translational Sciences (NCATS)
Most compounds without a hit are left out; they make up all but 6.3% or so of the library.
RORgamma inh – blocks mouse ROR gamma transcriptional activity | AID 2551 | Potency, µM (doses to about 53.6 µM), hits mostly inhibitors | Drosophila S2 Gal4-RORgamma UAS-luciferase reporter, 20 h | 310,000 compounds, 5.4% hits | P51450; note: nearly all actives have a fitted effect of over 60% in size
Target sequence (P51450 whole entry, looked up, the tested form may be a part): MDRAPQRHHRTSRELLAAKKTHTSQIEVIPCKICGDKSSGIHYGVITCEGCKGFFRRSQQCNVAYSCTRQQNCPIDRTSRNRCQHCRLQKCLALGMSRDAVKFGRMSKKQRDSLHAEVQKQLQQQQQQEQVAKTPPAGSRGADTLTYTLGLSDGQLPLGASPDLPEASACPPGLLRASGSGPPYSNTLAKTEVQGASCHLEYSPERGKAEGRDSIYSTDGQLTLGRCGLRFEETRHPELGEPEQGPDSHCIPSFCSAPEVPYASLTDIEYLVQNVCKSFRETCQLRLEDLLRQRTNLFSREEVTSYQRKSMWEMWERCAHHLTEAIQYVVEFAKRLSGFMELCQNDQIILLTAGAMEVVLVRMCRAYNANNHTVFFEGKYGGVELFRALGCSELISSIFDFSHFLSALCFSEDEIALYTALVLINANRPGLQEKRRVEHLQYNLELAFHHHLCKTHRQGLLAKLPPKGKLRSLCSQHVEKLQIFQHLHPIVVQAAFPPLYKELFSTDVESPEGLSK
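Drosophila Schneider cells stably carrying a metallothionein-driven Gal4 DBD–ROR gamma fusion and a UAS-Photinus luciferase reporter were exposed to compound for 1 hr, then induced with copper sulfate (700 uM final) for 20 hr at ambient temperature before luminescence reading.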
ATXN2 expr inh – reduces ATXN2 reporter expression in HEK-293 cells. 360,000 compounds, 0.72% hits. HEK-293 ATXN2-luciferase reporter, luminescence, 24 h. AID 1745845. Potency, µM (doses to about 57 µM), usual class: inhibitors; note: nearly all actives have a fitted effect of over 55% in size
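qHTS (up to 57 uM final) was run with 24 h compound exposure of reporter cells at 37 °C. Each well was multiplexed: SteadyGlo luminescence measured ATXN2-luciferase expression after a fluorogenic Gly-Phe-AFC viability readout (25 uM final).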
VP16 counter – inhibits Gal4-VP16 luciferase reporter, ROR gamma counter-screen | 310,000 compounds, 3.5% hits | Drosophila S2 Gal4-VP16 UAS-luciferase, luminescence, 20 h | Potency, µM (doses to about 53.6 µM), actives largely listed as inhibitors;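 note: Gal4-VP16 expression switched on by copper sulfate through the metallothionein promoter; nearly all actives have a fitted effect of over 50% in size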
ATXN viability – reduces viability in counter-screen for ATXN expression inhibitors; S2 cells (HEK-293 line with an ATXN2-luciferase reporter) viability, CellTiter-Fluor protease fluorescence, 24 h; Potency, µM (series often up to 56.7 µM), actives largely listed as cytotoxic; 400,000 compounds, 0.49% hits; note: nearly all actives have a fitted effect of over 40% in size
TGFb inhibitor – inhibitors of TGF-b signaling | HepG2 CAGA-GFP TGF-b/SMAD3 reporter, GFP fluorescence, 18 h; TGF-beta stimulated, 500 pg/mL final | Potency, µM (doses to about 46.1 µM), actives largely listed as inhibitors | 410,000 compounds, 1.2% hits; note: nearly all actives have a fitted effect of over 65% in size
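TGF-beta reporter screen: HEPG2 CAGA-GFP, 1% FBS, 500 pg/mL TGF-beta final, 18 h; per-cell GFP summed per well; curves fitted and categorized by class.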
HepG2 tox – counter-screen for TGF-b inhibitors: cytotoxicity in HepG2 cells | HepG2 CAGA-GFP viability, ATP luminescence, 18 h | Potency, µM (titrated, usually from 46.1 µM), most hits filed as cytotoxic | 410,000 compounds, 0.76% hits | AID 588856
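HepG2 CAGA-GFP cells (1000/well, DMEM with 1% FBS) received compound, then TGF-beta at 500 pg/mL final, and were incubated 18 hours at 37 degrees C. Viability was read by CellTiter-Glo luminescence. Media-only wells were set as complete cell-killing and DMSO as no toxicity.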
Numbers stand for hits; [ ] = another dose, or the depositor's remark. Calls come from the whole dose curve; as a rule, active = well fitted curve in the direction sought with a large enough effect; inconclusive = small, poorly fitted or top-dose-only effect, or another doubt; inactive = no such curve, though single readings can be large; an effect the other way counts as inactive or inconclusive.

What do the screens show for `Cc1nc(-c2ccc(S(=O)(=O)NCc3ccc(N(C)C)cc3)cc2)co1`?
ATXN2 expr inh: inactive; ATXN viability: inactive; TGFb inhibitor: inactive; HepG2 tox: inactive

What do the screens show for `CCCOc1cccc(-c2cc(C(=O)N/N=C/c3ccccn3)c3ccccc3n2)c1`?
RORgamma inh: 1µM; ATXN2 expr inh: 7.1µM; VP16 counter: 1.3µM; ATXN viability: inconclusive; TGFb inhibitor: inconclusive; HepG2 tox: inactive

How did CCC1=NN(C(=O)CCc2ccccc2O)C(O)(C(F)(F)F)C1 (centres undefined) do in these assays?
RORgamma inh: 10µM; ATXN2 expr inh: inactive; VP16 counter: inconclusive; ATXN viability: inactive; TGFb inhibitor: inactive; HepG2 tox: inactive

Results for Cc1nnc(Sc2nc3ccccc3o2)c2ccccc12 ?
RORgamma inh: inconclusive; ATXN2 expr inh: inactive; VP16 counter: inconclusive; ATXN viability: inactive; TGFb inhibitor: 13µM; HepG2 tox: inactive

How did CC(/C=C1\SC(=O)N(CCCC(=O)O)C1=O)=C\c1ccccc1 do in these assays?
RORgamma inh: 0.1µM; ATXN2 expr inh: 1.3µM; VP16 counter: 0.32µM; ATXN viability: inactive; TGFb inhibitor: inconclusive; HepG2 tox: inactive

How did Cc1onc(-c2ccccc2Cl)c1C(=O)Nc1nnc(-c2ccc(Br)cc2)s1 do in these assays?
RORgamma inh: 10µM; ATXN2 expr inh: inactive; VP16 counter: 22.4µM; ATXN viability: inactive; TGFb inhibitor: inconclusive; HepG2 tox: inactive

How did O=C(Nc1ccc(Cl)c(Cl)c1)Nc1ccccc1O do in these assays?
RORgamma inh: inconclusive; VP16 counter: inactive; ATXN viability: inactive; TGFb inhibitor: inconclusive; HepG2 tox: inactive

What do the screens show for `O=c1c2ccccc2nc(-c2ccco2)n1Cc1ccccc1`?
RORgamma inh: inactive; ATXN2 expr inh: inactive; VP16 counter: inconclusive; ATXN viability: inactive; TGFb inhibitor: inactive; HepG2 tox: inactive

Results for CCC(=O)NC(c1ccco1)c1cc(Cl)c2cccnc2c1OC (centres undefined) ?
ATXN2 expr inh: inactive; ATXN viability: inactive; TGFb inhibitor: inconclusive; HepG2 tox: inactive

Results for CC(=O)OCC(=O)C1(O)CCC2C3CCC4=CC(=O)CCC4(C)C3(Cl)C(O)CC21C (centres undefined) ?
ATXN2 expr inh: inactive; ATXN viability: inconclusive; TGFb inhibitor: inactive; HepG2 tox: inactive

Results for CCn1cc(C(=O)O)c(=O)c2cnc(N3CCN(C(=S)NC(=O)c4ccccc4)CC3)nc21 ?
RORgamma inh: 2.51µM; ATXN2 expr inh: inactive; VP16 counter: inactive; ATXN viability: inactive; TGFb inhibitor: inactive; HepG2 tox: inactive

Results for Cc1cccnc1NC(=S)Nc1ccc(Cl)c(Cl)c1 ?
RORgamma inh: inconclusive; VP16 counter: inconclusive; ATXN viability: inactive; TGFb inhibitor: inactive; HepG2 tox: inactive

Results for CCn1cc(/C=N\NC(=O)Cc2ccc(Cl)cc2)cn1 ?
RORgamma inh: inactive; ATXN2 expr inh: inactive; VP16 counter: inconclusive; ATXN viability: inactive; TGFb inhibitor: inactive; HepG2 tox: inactive

Results for O=c1cc(-c2ccccc2)[nH]n1-c1nc2ccccc2s1 ?
RORgamma inh: 8.91µM; ATXN2 expr inh: inactive; VP16 counter: inconclusive; ATXN viability: inactive; TGFb inhibitor: inconclusive; HepG2 tox: inactive

What do the screens show for `CC(NC(=S)NNS(=O)(=O)c1cccc([N+](=O)[O-])c1)c1ccccc1` (centres undefined)?
RORgamma inh: 7.1µM; ATXN2 expr inh: inactive; VP16 counter: 6.3µM; ATXN viability: inactive; TGFb inhibitor: inactive; HepG2 tox: inactive

What do the screens show for `O=C(Nc1ccc(N2CCCCC2)cc1)c1ccccn1`?
RORgamma inh: 1.3µM; ATXN2 expr inh: 1.8µM; VP16 counter: 2µM; ATXN viability: inactive; TGFb inhibitor: inactive; HepG2 tox: inactive

What do the screens show for `O=C(CNC(=O)c1ccc2c(c1)OCO2)N/N=C/c1cc(Br)ccc1O`?
RORgamma inh: 20µM; ATXN2 expr inh: inconclusive; VP16 counter: inconclusive; ATXN viability: inactive; TGFb inhibitor: inactive; HepG2 tox: inactive

Results for O=C1CC(c2ccccc2)Cc2[nH]c(=O)c(C(=O)Nc3ccc(OC(F)(F)F)cc3)cc21 (centres undefined) ?
ATXN2 expr inh: inactive; ATXN viability: 25µM; TGFb inhibitor: inactive; HepG2 tox: inactive

How did COc1ccc2nc(NC(=O)CCNC(=O)c3ccco3)sc2c1 do in these assays?
ATXN2 expr inh: inactive; ATXN viability: inactive; TGFb inhibitor: inactive; HepG2 tox: inactive

Results for Cc1nnc(NC(=O)c2nc(SCc3ccccc3F)ncc2Cl)s1 ?
ATXN2 expr inh: inactive; ATXN viability: inactive; TGFb inhibitor: inactive; HepG2 tox: inactive

How did CC(=O)O[C@]1(C(C)=O)CC[C@H]2[C@@H]3C=C(Cl)C4=CC(=O)[C@@H]5C[C@H]5[C@]4(C)[C@@H]3CC[C@@]21C do in these assays?
ATXN2 expr inh: inactive

What do the screens show for `CCn1ccc(=N)cc1`?
RORgamma inh: inactive; ATXN2 expr inh: inactive; VP16 counter: 15.8µM; ATXN viability: inactive; TGFb inhibitor: inactive; HepG2 tox: inactive

How did CCCCN(CC)S(=O)(=O)c1ccc(C(=O)Nc2nnc(-c3ccccc3Cl)o2)cc1 do in these assays?
RORgamma inh: inconclusive; VP16 counter: 0.79µM

Results for O=C1C(Cl)=C(N2CCC(C(=O)O)CC2)C(=O)c2ccccc21 ?
RORgamma inh: inconclusive; ATXN2 expr inh: 25µM; VP16 counter: inactive; ATXN viability: inactive; TGFb inhibitor: inconclusive; HepG2 tox: inactive

How did Cc1ccccc1CNC(=O)Cn1ncn2nc(-c3cccs3)cc2c1=O do in these assays?
ATXN2 expr inh: inactive; ATXN viability: inactive; TGFb inhibitor: inactive; HepG2 tox: inactive

Results for Cc1cc(C)c2sc(N(Cc3cccnc3)C(=O)CCS(=O)(=O)c3ccccc3)nc2c1 ?
TGFb inhibitor: 2.5µM; HepG2 tox: 7.1µM

How did CCC(CC)C1C(C#N)=C(N)Oc2n[nH]c(-c3ccccc3)c21 (centres undefined) do in these assays?
RORgamma inh: inactive; ATXN2 expr inh: inconclusive; VP16 counter: inactive; ATXN viability: inactive; TGFb inhibitor: inconclusive; HepG2 tox: 8.91µM

What do the screens show for `COC(=O)c1ccc(NC(=S)NCCc2cccc(C)c2)cc1`?
RORgamma inh: 1.3µM; ATXN2 expr inh: inactive; VP16 counter: 1.3µM; ATXN viability: inactive; TGFb inhibitor: inactive; HepG2 tox: inactive

How did O=S(=O)(NCCS(=O)(=O)N1CCN(c2cccc(Cl)c2)CC1)c1ccc(F)cc1 do in these assays?
TGFb inhibitor: inactive; HepG2 tox: inactive

What do the screens show for `COc1ccc(-c2noc(CN(C(=O)c3cc(OC)c(OC)cc3OC)C(C)C)n2)cc1`?
ATXN2 expr inh: inactive; ATXN viability: inactive; TGFb inhibitor: inconclusive; HepG2 tox: inactive
